Eya2 phos inh: inhibitors of human Eya2 phosphatase activity; O00167; recombinant Eya2, OMFP fluorescence dephosphorylation (OMFP is methylfluorescein phosphate); Potency, µM (doses to about 76.9 µM), usual class: inhibitors; 0.006% of 330,000 active; AID 488837
Target sequence (O00167 whole entry, looked up): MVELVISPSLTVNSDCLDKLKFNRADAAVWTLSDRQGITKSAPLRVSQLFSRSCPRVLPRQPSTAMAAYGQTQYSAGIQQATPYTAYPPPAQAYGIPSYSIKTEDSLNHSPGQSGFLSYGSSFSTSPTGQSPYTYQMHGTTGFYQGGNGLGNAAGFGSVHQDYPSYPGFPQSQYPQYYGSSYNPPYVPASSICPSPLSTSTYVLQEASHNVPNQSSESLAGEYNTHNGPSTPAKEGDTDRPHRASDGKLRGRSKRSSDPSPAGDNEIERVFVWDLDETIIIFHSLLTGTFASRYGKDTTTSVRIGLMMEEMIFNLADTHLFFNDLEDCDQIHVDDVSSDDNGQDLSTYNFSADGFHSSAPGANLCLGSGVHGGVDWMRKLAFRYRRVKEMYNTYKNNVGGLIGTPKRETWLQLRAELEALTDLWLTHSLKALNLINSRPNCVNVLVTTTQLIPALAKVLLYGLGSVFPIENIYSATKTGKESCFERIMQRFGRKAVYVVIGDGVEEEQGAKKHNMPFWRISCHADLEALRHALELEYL
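Eya2 (0.2 uM) preincubated 10 min at ambient with compound, then OMFP substrate added at 50 uM; 10 min reaction in 50 mM HEPES pH 7.5, 50 mM NaCl, 5 uM MgCl2, 0.05% BSA, 1 mM DTT. Fluorescence read at Ex 485/Em 525 nm.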
Coupling enz: counter-screen for Giardia aldolase inhibitors: coupling enzyme system. coupling enzyme system counterscreen, AmpLite Red fluorescence. activity change, negative = inhibition, % at 58.2 µM, hits read low. 0.67% of 290,000 active; in the data active means activity change below about -30%
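Activity here indicates interference with the coupling reaction, not aldolase inhibition. Compounds at 57.5 uM final met coupling enzymes for 10 min at RT; substrate and AmpLite Red detection followed, with a 525/598 nm fluorescence read after 20 min.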
GALK inhibitor: inhibitors of human galactokinase. P51570. Purified GALK, Kinase-Glo residual ATP luminescence. 0.007% of 270,000 active. Potency, µM (highest dose often 57.5 µM), hits mostly inhibitors
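Kinase-Glo Plus luminescence measured ATP left after a 1 h room-temperature reaction. The reaction used 5 nM GALK, 100 uM galactose and 35 uM ATP at pH 8.0 (20 mM HEPES, 5 mM MgCl2, 60 mM NaCl, 1 mM DTT, 0.01% BSA).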
USP1 inh: USP1/UAF1 (human) deubiquitinase inhibition | AID 743255 | 0.23% of 390,000 active | recombinant USP1/UAF1, Ub-Rhodamine cleavage fluorescence | O94782 | Potency, µM (series often up to 57.1 µM), most hits filed as inhibitors; further: nearly all actives have a fitted effect of over 60% in size
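USP1/UAF1 complex at 1 nM was preincubated with compound for 15 min at room temperature, then Ub-Rho substrate (150nM final) was added. Fluorescence (480/540 nm) was read kinetically, 6 reads every 60 seconds.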
USP2a block: USP2a (human) protease inhibition; O75604; USP2 core, Ub-CHOP2 coupled fluorogenic reporter, 485/531; Potency, µM (doses to about 38.3 µM), actives largely listed as inhibitors; 0.01% of 330,000 active
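Cell-free coupled assay: 10nM USP2 core preincubated 30min RT with compound in Tris-HCl pH 8.0/CaCl2/CHAPS buffer, then 25nM Ub-CHOP2 and 25nM reporter substrate; fluorescence (Ex 485/Em 531) read after 60min RT, normalized to NEM inhibition, concentration-response curves fitted.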
PI4K2A block: inhibitors of human PI4K2A | Q9BTU6 | activity change, negative = inhibition, % at 76.9 µM | purified PI4K2A, ADP-Glo luminescence, 1 h; hits give low values | AID 1346378 | 0.13% of 420,000 active; in the data active means activity change below about -50%; inconclusive means mostly about -30% to -49%
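In this quantitative HTS, ADP production by PI4K2A was quantified luminescently after 1 h at ambient temperature; 100 microM adenosine served as plate-quality control.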
A number is an active result. Most compounds without a hit are left out; they make up all but 0.71% or so of the library. Unless noted, the call rests on the fitted dose curve; in most records, active means well fitted curve in the direction sought with a large enough effect; inconclusive means small, poorly fitted or top-dose-only effect, or another doubt; inactive means no such curve, though single readings can be large; an effect the other way counts as inactive or inconclusive.

c1ccc2oc(CCc3nc4ccccc4o3)nc2c1 was read as Eya2 phos inh inactive, Coupling enz inactive, GALK inhibitor inactive, USP1 inh inactive, USP2a block inactive and PI4K2A block inactive.
`COC(CNC(=O)c1cccnc1)OC` gave Eya2 phos inh inactive, Coupling enz inactive, GALK inhibitor inactive, USP1 inh inactive, USP2a block inactive and PI4K2A block inactive.
`OCC1OC(C#Cc2ccccc2)C=CC1OCc1ccccc1` (centres undefined) gave Coupling enz inactive.
Nc1cccc(N2C(=O)c3cccc4c(N)ccc(c34)C2=O)c1 was read as Eya2 phos inh inconclusive, Coupling enz inactive, GALK inhibitor inactive, USP1 inh 28.2µM, USP2a block inconclusive and PI4K2A block inactive.
Screening O=C1Nc2c(Cl)cc(Cl)cc2C1=O returned USP1 inh 28.2µM and PI4K2A block inactive.
Screening COc1ccc(S[C@]2(C(=O)N(C)C)CC(=O)N(C(=O)CCc3ccccc3)[C@@H]2c2ccc(OC)cc2)cc1 returned PI4K2A block inactive.
Screening O=C(O)c1ccc(N/N=C/c2ccncc2)cc1 returned Eya2 phos inh inactive, Coupling enz inactive, USP1 inh inactive, USP2a block inactive and PI4K2A block inactive.
For CCOC(=O)c1cc2c(ccn2C)n1CC(=O)N1CCN(c2ccc(F)cc2)CC1 the results were Eya2 phos inh inactive, Coupling enz inactive, GALK inhibitor inactive, USP1 inh inactive, USP2a block inactive and PI4K2A block inactive.
O=C(Nc1ccc(N2CCOCC2)c(Cl)c1)c1cccnc1Cl was read as Eya2 phos inh inactive, Coupling enz inactive, GALK inhibitor inactive, USP1 inh inactive, USP2a block inactive and PI4K2A block inactive.
COC(=O)c1nnc(N[C@@H](Cc2c[nH]c3ccccc23)C(=O)OC)nc1C(=O)OC was read as Coupling enz inactive.
Screening N#Cc1cccc(NC(=O)N2CC[C@@]3(CCCN(C(=O)c4ccco4)C3)C2)c1 returned Coupling enz inactive.
Screening Cc1c(Cl)cccc1N1C(=O)C(N2C(=O)c3cccc([N+](=O)[O-])c3C2=O)C1c1cccs1 (centres undefined) returned Eya2 phos inh inactive, Coupling enz -42, USP1 inh inactive, USP2a block inactive and PI4K2A block inactive.
Cc1cccc(OC(=O)CN2C(=O)C3C4CCC(C4)C3C2=O)c1C (centres undefined) was read as Eya2 phos inh inactive, Coupling enz inactive, GALK inhibitor inactive, USP1 inh inactive, USP2a block inactive and PI4K2A block -84.7.
For CC(C)Cn1c2c(c(O)c(C(=O)Nc3ncccc3O)c1=O)CCCC2 the results were Eya2 phos inh inactive, Coupling enz -37.0, GALK inhibitor inactive, USP1 inh inactive, USP2a block inactive and PI4K2A block inactive.
`COc1ccc(OC(=O)CN2C(=O)C3C4CCC(C4)C3C2=O)cc1` (centres undefined) gave Eya2 phos inh inactive, Coupling enz inactive, GALK inhibitor inactive, USP1 inh inactive, USP2a block inactive and PI4K2A block inactive.
Cc1cc(C(=O)OCC(=O)c2cccc([N+](=O)[O-])c2)c2cccc(C)c2n1 was read as Eya2 phos inh inconclusive, Coupling enz inactive, GALK inhibitor inactive, USP1 inh inactive, USP2a block 11.2µM and PI4K2A block inactive.
`O=C(O)CSCC(=O)NC1CCSC1=O` (centres undefined) gave PI4K2A block inactive.
`Nc1cc(C(=O)O)c(N)c2c1C(=O)c1ccccc1C2=O` gave Eya2 phos inh inconclusive, Coupling enz inactive, GALK inhibitor inactive, USP1 inh inconclusive, USP2a block inconclusive and PI4K2A block -54.7.
CSC1=NSC2=NC(=O)/C(=C/c3coc4ccc(O)cc4c3=O)C(=N)N12 was read as Eya2 phos inh inconclusive, Coupling enz inactive, GALK inhibitor inactive, USP1 inh 22µM, USP2a block inconclusive and PI4K2A block inactive.
Screening COC(=O)c1ccc2c(c1O)C(=O)c1ccccc1C2=O returned Eya2 phos inh inactive, Coupling enz -44, GALK inhibitor inactive, USP1 inh inactive, USP2a block inactive and PI4K2A block inactive.
`COc1ccc(O[C@H]2C=C[C@@H](c3ccccc3)O[C@H]2COC(=O)N2CCCCC2)cc1` gave Coupling enz inactive.
For CC(=O)c1ccc(NC(=S)NCCc2ccc(S(N)(=O)=O)cc2)cc1 the results were Eya2 phos inh inactive, Coupling enz inactive, GALK inhibitor inactive, USP1 inh inactive, USP2a block inactive and PI4K2A block inactive.
Screening O=C(Nc1cccc(Cl)c1)OCCOC(=O)Nc1cccc(Cl)c1 returned USP1 inh inactive and PI4K2A block inactive.
`O/C=c1\ccc2cccc3nc(C(F)(F)F)nc1c23` gave Eya2 phos inh inactive, Coupling enz inactive, GALK inhibitor inactive, USP1 inh 22.4µM, USP2a block inconclusive and PI4K2A block inactive.
Screening O=S(=O)(Nc1cccc2cccnc12)c1ccc(Br)cc1 returned Coupling enz inactive.
For O=C(c1ccc(-c2ccccc2)cc1)N1CCN(c2ncccn2)CC1 the results were Eya2 phos inh inactive, Coupling enz -74.6, GALK inhibitor inactive, USP1 inh inactive, USP2a block inactive and PI4K2A block inactive.
Screening N#C/C(=C\c1ccc(C(=O)O)cc1)c1ccccn1 returned Eya2 phos inh inactive, Coupling enz inactive, GALK inhibitor inactive, USP1 inh inactive, USP2a block inactive and PI4K2A block -65.
CCOC(=O)c1ccc(CC(=O)c2ccc(O)c(O)c2O)o1 was read as Eya2 phos inh inactive, Coupling enz -48, GALK inhibitor inactive, USP1 inh inactive, USP2a block inactive and PI4K2A block inactive.
